Experimental data taken from the supplement of paper PMC3334620.
The full ranking holds about 33,000 sequences; the median of “E-score (-0.5 to 0.5)” is about -0.012, and the highest 2% start at about 0.29. This excerpt belongs to a sample that is enriched for the highest values.

What follows are sequences tested against T1, Ybr033w (UniProt P38073) (assay: PBM E-score (8-mer binding enrichment) (E-score (-0.5 to 0.5)); higher = stronger / more preferred TF binding). Details: protein concentration: 200 nM; construct: GST-full length.
T1 sequence: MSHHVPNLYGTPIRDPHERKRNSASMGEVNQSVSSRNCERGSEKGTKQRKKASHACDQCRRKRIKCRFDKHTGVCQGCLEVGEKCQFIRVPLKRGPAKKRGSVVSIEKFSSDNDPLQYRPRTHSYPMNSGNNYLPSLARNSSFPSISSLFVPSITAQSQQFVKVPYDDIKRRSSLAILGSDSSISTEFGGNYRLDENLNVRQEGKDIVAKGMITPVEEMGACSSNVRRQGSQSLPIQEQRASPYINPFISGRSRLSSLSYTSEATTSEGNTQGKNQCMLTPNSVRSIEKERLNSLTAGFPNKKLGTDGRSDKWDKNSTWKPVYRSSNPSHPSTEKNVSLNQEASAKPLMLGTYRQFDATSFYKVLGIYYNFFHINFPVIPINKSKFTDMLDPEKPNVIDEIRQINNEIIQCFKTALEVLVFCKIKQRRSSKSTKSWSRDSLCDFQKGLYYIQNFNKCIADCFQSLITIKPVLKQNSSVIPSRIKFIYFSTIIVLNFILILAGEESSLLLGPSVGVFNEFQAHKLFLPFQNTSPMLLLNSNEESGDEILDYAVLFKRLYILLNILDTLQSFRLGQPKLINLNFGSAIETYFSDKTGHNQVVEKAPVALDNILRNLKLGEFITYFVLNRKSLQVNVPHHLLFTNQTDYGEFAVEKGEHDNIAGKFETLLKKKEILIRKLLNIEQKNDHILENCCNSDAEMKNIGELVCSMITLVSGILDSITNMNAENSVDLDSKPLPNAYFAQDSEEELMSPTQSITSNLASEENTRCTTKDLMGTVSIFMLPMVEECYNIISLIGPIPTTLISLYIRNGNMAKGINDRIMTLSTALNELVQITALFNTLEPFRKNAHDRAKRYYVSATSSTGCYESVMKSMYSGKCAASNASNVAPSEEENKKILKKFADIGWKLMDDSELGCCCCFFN
Method in brief: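 Masliner-normalised scans of fluorescent anti-GST signal were the basis for scoring. That signal came from GST-tagged yeast transcription factors applied at about 100-200 nM to double-stranded universal all-10-mer Agilent arrays on fresh or once-stripped slides. Each ungapped eight-base word, pooled with its reverse complement, received an E-score from the Universal PBM Analysis Suite.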

Sequence	PBM E-score
ATATGATA	0.347
CAGTTATA	0.074
GAAAGTAC	0.0791
GAGGAACA	0.171
CCTGCAAC	-0.034
AAAATCAT	0.31
AATCTATA	0.297
ATACAAAC	0.306
GCATTCAC	0.216
CTGGAAAG	-0.189
CACATATA	0.0859
AGATGTCC	0.0719
ATCTACCC	0.0482
AAGCAACC	0.0073
ATAATGGG	0.152
AGCCCAAT	-0.125
CCCTTTCA	-0.19
AATAACAC	0.222
ATTAATAC	0.306
AAATAAGT	0.295
TGAAAAAA	0.246
TAGTATCA	0.319
ATTATTAG	0.152
AAAAAATT	0.237
AAACACCC	0.0312
CTTTGTTC	0.111

Sequence	PBM E-score
ATAGAGCG	-0.117
ACTGCACC	-0.018
AGCTTATG	0.0568
GGATCTAA	-0.0711
ATCTTGCA	0.294
ATTCATCA	0.171
AAAAAATC	0.248
GCGGATAC	0.0188
CGATCTAC	-0.0159
TCATATAA	0.179
AATAATAG	0.202
TAAGCAAA	0.179
GTTTAATA	0.264
AGCATTCC	-0.043
AAATTAGT	0.206
AAATAAAG	0.281
GTCCGGAA	0.19
GATTAATC	0.435
ACGACTCC	0.0443
GGAGAACA	0.026
CATATTTA	0.28
AATAAAAA	0.252
AACCTCGG	0.0447
ATTCCGGA	0.387
CATATAAG	0.114
GTTAAAGA	0.182

Sequence	PBM E-score
GTACCGAC	-0.275
GTGCCACA	-0.302
GAAACTTA	0.332
ACCGGTCA	-0.2
AAGTTGAA	0.0758
ATCGCTAA	0.0959
ACGTACGA	-0.182
CCAGAATA	0.0783
ATATAAAA	0.242
CAGGTGAA	0.0712
CGGAAAGA	-0.0353
TACGAGTA	0.297
AATATTTG	0.232
ATTTTTGG	0.0437
GGAATTCC	-0.236
TGTATACA	0.341
AAAAAACA	0.242
AAATGTTG	-0.0479
CTTTGTGC	-0.00737
GGTGAATA	0.127
GTCGCATA	0.214
GCGGACTA	-0.0323
AGTCACCG	-0.104
CCAAGTCA	-0.0141
CTTGGCTC	-0.146
AAACTTCA	0.293

Sequence	PBM E-score
CGAATTAA	0.112
ATATTGTC	0.215
GTACCACA	0.121
AATGTGAT	0.15
ATTATCTG	0.218
TTAATAAA	0.381
GGCCTTGA	-0.0647
GATATTCA	0.12
AAAATTAG	0.179
ACGCGCGC	-0.0247
ATAACAAT	0.165
AACAACTT	0.291
ACTTACTC	0.0333
ATTTCTCC	0.404
CATAATTA	0.284
GGTTAATA	0.209
ACTTGATG	0.218
AGGTCAGG	-0.233
TCCTTTAA	0.132
AATATCAC	0.239
CAAAATTA	0.182
CTGGTGCA	-0.31
CCACTTCA	-0.0798
TAATACTA	0.362
CATTTTAA	0.16
CTAAATTA	0.173

Sequence	PBM E-score
AATATGAC	0.109
AAATTTCC	0.258
GAATAATC	0.379
AGGAAGAG	-0.0292
AAAAGAAA	0.179
GGAATAAC	0.453
ATAAATAC	0.211
AATCAAGC	0.0885
GACTCTAC	-0.261
CTATTAAC	0.268
AGTAGCTG	0.0396
TGGGATAA	0.123
ATTCGCCG	0.0215
AAATTCAG	0.204
GCAGCGTA	-0.106
AGTTTTCC	0.216
CTCTCTCC	-0.21
AAAATACC	0.315
AACATACA	0.179
GTCTTGCA	0.0132
AAACCAAT	0.272
AATTAATC	0.341
AGTAGATC	0.164
TACGACTA	0.0548
TGGAAGAA	0.347
CCGCGTGC	-0.231

Sequence	PBM E-score
CTAGCATA	0.137
AAGTTTAT	0.333
AGAAGAAA	0.0907
CCAAAACA	-0.026
CAATACTA	0.143
AACAACTC	0.0616
ATTATACA	0.222
AACAAGGA	0.12
AAGTCTTA	-0.00514
GATAAACC	0.236
TCGGAAGA	0.193
CAAATATC	0.269
CTACAATA	0.164
AGTATTTC	0.34
AATATCAG	0.299
CCTCGTAA	-0.0544
GAAGATTA	0.366
CAAACTGA	0.14
ATTAGTTG	0.265
AAGTTGAG	0.0874
TAGTAATA	0.241
GATATTCC	0.417
CCTCTGCG	-0.252
TACTAGTA	0.377
AAACTTCC	0.068
ATCATTTA	0.336

Sequence	PBM E-score
TGGCCTAA	-0.088
GCTTGAAA	0.0485
GCTTATGA	-0.0277
AATGCAAA	0.274
ACCAGCAC	-0.0392
GATAATCC	0.375
TAATCTAA	0.236
GTAATCCA	0.0788
TACCAATA	0.0786
CGCTGCAG	-0.12
ACCTATGC	-0.0454
GCATCACA	0.215
CCGGAAGA	0.404
GTTATATA	0.154
AATTGACG	-0.0634
AGATCTGA	-0.108
AACTACTC	0.119
GATAATTA	0.361
AATTGATA	0.255
GCCCTCTA	-0.176
AATAGTAA	0.239
ATATTCAA	0.3
